Assay [1] concerns the target Phospholipid hydroperoxide glutathione peroxidase GPX4 (Homo sapiens) (UniProt P36969). The experiment in a line: Primary qHTS Assay for Inhibitors of Recombinant Selenoprotein Glutathione Peroxidase 4 (GPX4) (AID 1845192). Note: nearly all actives have a fitted effect of over 65% in size. Note: potency is the fitted concentration of half-maximal effect. An outline of the steps: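 NADPH consumption followed by fluorescence at 340/450 nm, t=0 and after 15 min at room temperature. Reaction started with cumene hydroperoxide (0.5 mM final) after 30 min compound–GPX4 preincubation; final 200 nM GPX4, 100 nM GR, 1 mM GSH, 0.5 mM NADPH.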

Assay [2] can be described thus: Quantitative High-Throughput drug screen in 47 multiple myeloma cell lines against the NCATS MIPE library collection: FR4_PLB cell viability assay (AID 1918924; note: nearly all actives have a fitted effect of over 35% in size; note: potency is the fitted concentration of half-maximal effect). In short, it runs like this:
(§1)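 Approved and investigational drugs from MIPE 4.0 were added by pin tool to 500 cells per well. After 48 hours at 37C, ATP-based CellTiter-Glo luminescence indicated remaining viability.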

The nature of assay [3]: Quantitative High-Throughput drug screen in 47 multiple myeloma cell lines against the NCATS MIPE library collection: EJM_DSMZ cell viability assay (AID 1918926; note: nearly all actives have a fitted effect of over 30% in size; note: potency is the fitted concentration of half-maximal effect). In short, it runs like this:
as §1

A short description of assay [4]: Quantitative High-Throughput drug screen in 47 multiple myeloma cell lines against the NCATS MIPE library collection: AMO1_DSMZ cell viability assay (AID 1918927; note: nearly all actives have a fitted effect of over 30% in size; note: potency is the fitted concentration of half-maximal effect). An outline of the steps:
as §1

The nature of assay [5]: Quantitative High-Throughput drug screen in 47 multiple myeloma cell lines against the NCATS MIPE library collection: ARP1_JJKsccF8 cell viability assay (AID 1918928; note: nearly all actives have a fitted effect of over 40% in size; note: potency is the fitted concentration of half-maximal effect). In short, it runs like this: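 Each line was plated at 500 cells/well and treated 48 h with library drugs. Viability came from CellTiter-Glo luminescence relative to DMSO and cell-free medium controls.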
A short description of assay [6]: Quantitative High-Throughput drug screen in 47 multiple myeloma cell lines against the NCATS MIPE library collection: ARD_JJKsccE7 cell viability assay (AID 1918929; note: potency is the fitted concentration of half-maximal effect). An outline of the steps: as §1
Assay [7] in a line: Quantitative High-Throughput drug screen in 47 multiple myeloma cell lines against the NCATS MIPE library collection: Delta47_JCRB cell viability assay (AID 1918925; note: nearly all actives have a fitted effect of over 45% in size; note: potency is the fitted concentration of half-maximal effect). In short, it runs like this: as §1
Assay [8] deals with Luciferin 4-monooxygenase (Photinus pyralis) (UniProt P08659). In words: Primary firefly luciferase (FLuc) qHTS assay for identification of artifact compounds. (AID 1845220). Note: nearly all actives have a fitted effect of over 60% in size. An outline of the steps: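 Cell-free, 1536-well qHTS. Buffer pH 7.6 with 0.01% Tween-20 and 0.05% BSA; 10 uM D-luciferin, 10 uM ATP; 10 nM P. pyralis luciferase; luminescence after 5 min.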
Assay [9] can be described thus: Primary fluorescence-based thiol-reactive (MSTI) qHTS assay for identification of artifact compounds. (AID 1845221).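 Note: series mostly up to about 54 µM; thiol-reactive compounds lower the probe fluorescence signal; nearly all actives have a fitted effect of over 65% in size.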 In short, it runs like this: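 Probe: MSTI 4 uM, PBS pH 7.4, 2% DMSO. Incubation 1 h, RT, light-protected. Readout fluorescence 525/598 nm.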
Assay [10] deals with Nanoluciferase (engineered Oplophorus gracilirostris luciferase). In words: Primary Nanoluciferase (NLuc) qHTS assay for identification of artifact compounds. (AID 1845222). Note: series mostly up to about 54 µM. An outline of the steps: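 Compounds are pinned into diluted (1:55) conditioned medium of NLuc-expressing S16 cells and held 15 min at room temperature protected from light. Nano-Glo substrate follows, and luminescence is read 5 min later.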

A short description of assay [11]: Primary redox qHTS assay for identification of artifact compounds. (AID 1845223). An outline of the steps:
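Redox-cycling detection via DTT (250 uM final) oxidation coupled to Amplex Red (25 uM)/HRP (250 mU/mL) in HBSS. 15 min preincubation plus 30 min after DTT, room temperature. Ex/Em 525/598 nm; 4-parameter Hill fit against DMSO and 10 uM DA3003.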

Here are results for 23 compounds from PubChem BioAssay (NCATS).

Values without a mark were called inactive. Inconclusive results are not listed. Activity calls are given as the source filed them. Calls come from the whole dose curve; as a rule, active = well fitted curve in the direction sought with a large enough effect; inconclusive = small, poorly fitted or top-dose-only effect, or another doubt; inactive = no such curve, though single readings can be large; an effect the other way counts as inactive or inconclusive.

Phospholipid hydroperoxide glutathione peroxidase GPX4 (Homo sapiens), sequence (P36969 whole entry, looked up): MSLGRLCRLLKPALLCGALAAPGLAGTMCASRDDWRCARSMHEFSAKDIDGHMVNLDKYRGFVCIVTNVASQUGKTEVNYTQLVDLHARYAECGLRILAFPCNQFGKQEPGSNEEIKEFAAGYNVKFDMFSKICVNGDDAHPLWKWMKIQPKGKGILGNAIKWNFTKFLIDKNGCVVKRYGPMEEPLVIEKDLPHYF

Take `C[C@@H]1C(=O)O[C@H]2CC34[C@H]5C[C@@H](C(C)(C)C)C36[C@H](OC(=O)[C@@H]6O)O[C@@]4(C(=O)O5)[C@]21O` (stereo partly drawn): the Potency result in assay [1], in [2], in assay [3], in assay [4], in assay [5] and in assay [6] was “inactive” in each case.

For the compound `COc1cc(C(=O)NC2CCN(C)CC2)ccc1Nc1ncc2c(n1)N(C1CCCC1)CCC(=O)N2C(C)C`, in assay [1], the Potency result was “inactive”. The Potency is 14.8 µM (active) in assay [7]; 16.6 µM (active) in assay [3]; 9.35 µM (active) in [4]; 29.6 µM (active) in [5]; 18.7 µM (active) in [6].

`C=C[C@@H]1CN2CCC1C[C@H]2[C@H](O)c1ccnc2ccc(OC)cc12` (stereo partly drawn): the Potency entry in [1], in assay [4] and in assay [6] was “inactive” in each case.

In the case of `CC(=O)O[C@]1(C(C)=O)CC[C@H]2[C@@H]3C=C(C)C4=CC(=O)CC[C@]4(C)[C@@H]3CC[C@@]21C`, the Potency entry in assay [2] and in assay [3] was “inactive” each time. The Potency in assay [7] and in [4] was 8.33 µM (active) in each case.

As to `CC[C@H](CC[C@@H](C)[C@H]1CC[C@H]2[C@@H]3CC=C4C[C@@H](O)CC[C@]4(C)[C@@H]3CC[C@]12C)C(C)C`, the Potency result in assay [2], in assay [7], in assay [3], in [4], in assay [5] and in [6] was “inactive” each time.

Take `Cn1cc(-c2ccc3ncc(Cc4ccc5ncccc5c4)n3n2)cn1`: the Potency result in assay [8], in assay [9], in assay [11], in assay [2], in [5] and in assay [6] was “inactive” in each case. Besides, the result in [10] was inactive. Further, the Potency in [4] is 14.8 µM (active).

For the compound `CC(C)c1cnn2c(NCc3ccccc3)cc(NCCCCCCN)nc12`, the Potency entry in assay [1] is “inactive”. In addition, the Potency in assay [2] was 18.7 µM (active); in [3] it was 13.2 µM (active); in [4] it was 23.5 µM (active); in assay [5], 16.6 µM (active); in [6] it was 20.9 µM (active).

As for `C[C@@]12C(=O)OC(=O)[C@@]1(C)C1CCC2O1`, the Potency in [2] was 1.48 µM (active); in assay [7] it was 0.935 µM (active); in assay [3], 2.64 µM (active); in assay [4] it was 1.32 µM (active); in assay [5], 0.833 µM (active); in [6], 1.66 µM (active).

For the compound `CC1(C)CC(O)CC(C)(C)N1[O]`, the Potency result in [2], in assay [7], in assay [3], in [4] and in [5] was “inactive” throughout.

Take `CC(C)OC(=O)[C@H](C)N[P@](=O)(OC[C@H]1O[C@@H](n2ccc(=O)[nH]c2=O)[C@](C)(F)[C@H]1O)Oc1ccccc1`: the Potency result in assay [2], in [7], in assay [3], in assay [4], in assay [5] and in [6] was “inactive” throughout.

For the compound `CCCNC(=O)[C@H]1O[C@H]1C(=O)N[C@H](C(=O)N1CCC[C@@H]1C(=O)OC)C(C)CC` (stereo partly drawn), the Potency in assay [2] is 8.33 µM (active); in [7], 13.2 µM (active); in assay [3], 5.9 µM (active); in assay [4] it was 4.69 µM (active); in [5], 8.33 µM (active).

Take `Cc1ccc2nc(NCCN)c3ncc(C)n3c2c1`: the Potency in [1] was 22.7 µM (active); in assay [7] it was 5.9 µM (active); in assay [3], 1.48 µM (active); in [4], 8.33 µM (active); in assay [5], 8.33 µM (active); in assay [6] it was 9.35 µM (active).

With `N#CC(=Cc1ccc(O)c(O)c1)C(=O)NCc1ccccc1`, the Potency in assay [2] was 5.26 µM (active); in assay [7], 1.66 µM (active); in [3] it was 14.8 µM (active). In addition, in [4], the Potency result was “inactive”.

For `COc1ccc(C[C@@H](C)[C@@H](C)Cc2ccc(OC)c(OC)c2)cc1OC`, the Potency entry in [1] is “inactive”. In addition, the Potency in assay [2] was 0.118 µM (active); in [7], 0.296 µM (active); in assay [5], 0.132 µM (active).

In the case of `Cc1ccc(-n2[nH]c(C)c(N=Nc3cccc(-c4cccc(C(=O)O)c4)c3O)c2=O)cc1C`, the Potency entry in [1], in assay [4] and in [6] was “inactive” each time. Moreover, in assay [2], the Potency was 20.9 µM (active).

Regarding `O=C(C[C@@H]1CC=CCCC(=O)O[C@H](c2ccccc2)CNC1=O)NCc1ccc(Cl)cc1`, the Potency in assay [2] is 16.6 µM (active); in assay [7], 10.5 µM (active).

Take `Cc1ccccc1C(=O)Nc1ccc(C(=O)N2CCCC(O)c3cc(Cl)ccc32)c(C)c1` (stereo not drawn): the Potency entry in assay [8], in [9], in assay [11], in assay [2], in assay [7] and in assay [5] was “inactive” throughout. Further, the result in [10] was inactive. Further, the Potency in assay [3] is 20.9 µM (active).

With `COc1cc(C(C)C)c(Oc2cnc(NC(CO)CO)nc2N)cc1I`, the Potency entry in [1] and in assay [5] was “inactive” each time. Further, the Potency in [2] is 5.26 µM (active); in assay [3], 0.469 µM (active); in assay [4] it was 14.8 µM (active).

As for `CC(C)N(CC[C@H](c1ccccc1)c1cc(CO)ccc1O)C(C)C`, the Potency entry in assay [2], in [7], in assay [3], in assay [4] and in [5] was “inactive” in each case.

As to `COc1cc([C@@H]2c3cc4c(cc3[C@@H](O[C@@H]3O[C@@H]5CO[C@@H](c6cccs6)O[C@@H]5[C@H](O)[C@@H]3O)[C@H]3COC(=O)[C@H]23)OCO4)cc(OC)c1O`, the Potency in [2] was 16.6 µM (active); in assay [7], 0.935 µM (active); in assay [3] it was 2.35 µM (active); in assay [4], 0.59 µM (active); in assay [5], 0.209 µM (active).

On to `CC(C)(N)c1ccc(-c2nc3ccccc3nc2-c2ccccc2)cc1`, for which the Potency result in [8], in assay [9] and in [11] was “inactive” throughout. The compound was classed as inactive in assay [10]. Moreover, the Potency was 5.9 µM (active) in assay [7], 23.5 µM (active) in [3], 14.8 µM (active) in assay [4] and 14.8 µM (active) in assay [6].

For `N#CNC(=NCCCCCCOc1ccc(Cl)cc1)Nc1ccncc1`, in [1], the Potency entry was “inactive”. The Potency in assay [7] is 18.7 µM (active); in [3], 16.6 µM (active); in assay [4], 0.0187 µM (active); in assay [5], 0.0066 µM (active); in assay [6] it was 0.0469 µM (active).

On to `CC(C)(C)[N+]([O-])=Cc1ccc(S(=O)(=O)O)cc1S(=O)(=O)O`, for which the Potency entry in [2], in assay [7], in assay [3], in assay [4] and in assay [5] was “inactive” each time.
